From PubChem BioAssay (NCI) come the findings set out here.

This is part of a sample that, as a whole, favours compounds with a hit. Of some 79,000 tested, about 15% had one in any assay. Values without a mark were called inactive. Calls of active or inactive are those of the source. No stated cut-off is given here; in the data, active means growth inhibition above about 70%; inactive means the rest.

A short description of this assay: NCI Yeast Anticancer Drug Screen. Data for the bub3 strain (AID 167). To be noted: S. cerevisiae bub3 mutant strain, active compounds read high. Here is the method: Growth inhibition of yeast strains with defined genetic alterations is measured as a screen for potential anti-cancer activity. Selected strains with alterations in DNA damage repair or cell cycle control were exposed to compounds and growth inhibition was measured relative to vehicle treated controls. The strain used in this assay is bub3

Setting [1] is: at 5.0 µM (retest, dose inferred, filed as 0.5).
Where [2] appears, read: at 50.0 µM (retest, dose inferred, filed as 5.0).

Turning to `CCOc1ccc2nc3ccccc3c(N)c2c1`, the growth inhibition was -20% (at 1.2 µM); -2% (at 3.7 µM); 14% under setting [1]; 16% (at 11.0 µM); 78% (active) (at 33.0 µM); 84% (active) under setting [2]. The growth inhibition runs as follows: (at 50.0 µM) 87.1% (active); (at 100.0 µM) 90% (active).
With `CC(C)=CCc1c2c(c(O)c3c(=O)c(-c4ccc(O)c(O)c4)coc13)C=CC(C)(C)O2`, the growth inhibition reads like this: (at 1.2 µM) -29%; (at 3.7 µM) -28%; under setting [1], 14%; (at 11.0 µM) 90% (active); (at 33.0 µM) 93% (active); under setting [2], 92% (active). The growth inhibition (at 50.0 µM) is 84.8% (active) and the growth inhibition (at 100.0 µM) was 87% (active).
For the compound `CC1C(c2ccccc2)SC(=N)N1C` (stereo not given), the growth inhibition was -3% (at 1.2 µM); -2% (at 3.7 µM); -2% under setting [1]; -3% (at 11.0 µM); -3% (at 33.0 µM); -7% under setting [2]. In addition, the growth inhibition is -4.4% (at 50.0 µM) and 0% (at 100.0 µM).
As for `CC(C)[Si]1(C(C)C)OCC2OC(n3cnc4c(N)ncnc43)C(N)C2O[Si](C(C)C)(C(C)C)O1` (stereo not given), the growth inhibition (at 1.2 µM) was -3%; the growth inhibition (at 3.7 µM) is -10%; the growth inhibition under setting [1] was -26%; the growth inhibition (at 11.0 µM) is 9%; the growth inhibition (at 33.0 µM) was 97% (active); the growth inhibition under setting [2] is 99% (active). The growth inhibition is, setting by setting: (at 50.0 µM) 86.5% (active); (at 100.0 µM) 98% (active).
As for `Fc1cc(F)c(F)c(S)c1F`, the growth inhibition reads like this: (at 1.2 µM) -9%; (at 3.7 µM) -4%; under setting [1], 12%; (at 11.0 µM) 26%; (at 33.0 µM) 84% (active); under setting [2], 98% (active). For the same compound, the growth inhibition was 90.9% (active) (at 50.0 µM) and 99% (active) (at 100.0 µM).
